Shown is part of a subset that was picked to be rich in hits.
LmPK inh: qHTS Assay for Inhibitors of Leishmania Mexicana Pyruvate Kinase (LmPK); Q27686; purified LmPK, Kinase-Glo ATP luminescence, 1 h; Potency, µM (top dose mostly 57.5 µM), without a hit: top-dose activity change, negative = inhibition, hits mostly inhibitors; 0.37% of 290,000 active; AID 1721, 2009; note: potency is the fitted concentration of half-maximal effect; % is set by controls: 0 for no effect and ±100 for the full control effect
Target sequence (Q27686 whole entry, looked up): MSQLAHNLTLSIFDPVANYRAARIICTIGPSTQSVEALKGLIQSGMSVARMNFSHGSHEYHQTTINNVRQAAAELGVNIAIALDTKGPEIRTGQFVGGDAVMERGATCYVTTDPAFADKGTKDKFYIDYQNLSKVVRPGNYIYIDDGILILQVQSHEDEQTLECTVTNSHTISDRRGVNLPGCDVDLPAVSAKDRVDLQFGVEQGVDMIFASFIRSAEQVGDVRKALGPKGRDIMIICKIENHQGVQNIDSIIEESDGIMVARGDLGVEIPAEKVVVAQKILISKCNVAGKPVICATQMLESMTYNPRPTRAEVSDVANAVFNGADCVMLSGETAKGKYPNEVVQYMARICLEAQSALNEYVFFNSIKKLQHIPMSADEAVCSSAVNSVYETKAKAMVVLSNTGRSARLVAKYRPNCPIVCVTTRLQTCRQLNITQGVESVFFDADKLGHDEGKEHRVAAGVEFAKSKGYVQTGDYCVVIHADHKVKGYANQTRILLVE
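ATP generated from ADP (0.1 mM) and PEP (0.5 mM) by 0.1 nM LmPK over 1 h at room temperature (pH 7.2 imidazole buffer) was detected by coupled luciferase luminescence. Values were normalized to uninhibited and no-enzyme wells.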
Shiga inhibitor: A qHTS for Small Molecule Inhibitors of Shiga Toxin; inhibition, % at 38.7 µM; 9.2% of 290,000 active; AID 2315, 2010; Vero cells, Shiga toxin protein synthesis inhibition reporter; in the data active = inhibition mostly above about 28%, no sharp cut-off; inactive = mostly below about 43%; note: 0% is about no effect
Tb PYK inh: qHTS of Trypanosoma Brucei Inhibitors. Potency, µM (top dose mostly 76.8 µM), for the others: at the top dose activity, negative = inhibition, most hits filed as inhibitors. TbPYK enzyme, Kinase-Glo Plus ATP luminescence, 45 min. 0.12% of 410,000 active; note: potency is the fitted concentration of half-maximal effect; % is set by controls: 0 for no effect and ±100 for the full control effect; nearly all actives have a fitted effect of over 50% in size
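Screened from lowest to highest concentration, compounds were pinned into TbPYK/substrate mixtures, and ADP (130 uM final) was added. Plates sat at room temperature for 45 min prior to Kinase-Glo Plus detection by luminescence.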
FBPA Giardia inh: qHTS Assay for Inhibitors of Fructose-1,6-bisphosphate Aldolase from Giardia Lamblia; Potency, µM (titrated, usually from 59.6 µM), for inactives: at the top dose activity, negative = inhibition, most hits filed as inhibitors; purified Giardia FBPA; 0.71% of 290,000 active; A8B2U2; AID 2451, 2010; note: potency is the fitted concentration of half-maximal effect; % is set by controls: 0 for no effect and ±100 for the full control effect; nearly all actives have a fitted effect of over 55% in size
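40 nM FBPA preincubated 10 min at RT with compound (up to 57.5 uM final), then substrate plus GAPDH/TPI/NAD/arsenate coupling and diaphorase/resazurin added. Fluorescence read after 20 min at RT, 525/598 nm.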
RE007 growth inh: qHTS Assay for Inhibitors of the HIV-1 protein Vpr | 0.21% of 360,000 active | AID 651644, 2012 | S. pombe RE007 Vpr strain, BacTiter-Glo ATP luminescence, 24 h | Potency, µM (highest dose often 92.2 µM), for inactives: at the top dose activity change, negative = less growth, most hits filed as inhibitors; active = well fitted falling curve with a large enough effect; note: potency is the fitted concentration of half-maximal effect; % is set by controls: 0 for no effect and ±100 for the full control effect; nearly all actives have a fitted effect of over 50% in size
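Fission yeast RE007 carrying one integrated HIV-1 vpr copy, seeded at OD 0.01 in PMG+AL medium with 23 nL pinned compound. Grown 24 h at 30 degrees; viability read by BacTiter-Glo luminescence after 5 min.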
Cycloheximide cs: Cycloheximide Counterscreen for Small Molecule Inhibitors of Shiga Toxin; AID 2314, 2010; max response, %; 12% of 300,000 active; cell reporter, cycloheximide protein synthesis inhibition counterscreen; in the data active = max response mostly above about 13%, no sharp cut-off; inactive = mostly below about 14%; note: read at 38.3 µM for the half of the compounds with a filed dose; 0% is about no effect
Numbers without * were called inactive; u = inconclusive; x = no result given; + = active, no number; [ ] = another dose, or the depositor's remark. Unless noted, calls come from the whole dose curve; as a rule, active = well fitted curve in the direction sought with a large enough effect; inconclusive = small, poorly fitted or top-dose-only effect, or another doubt; inactive = no such curve, though single readings can be large; an effect the other way counts as inactive or inconclusive.

SMILES	LmPK inh	Shiga inhibitor	Tb PYK inh	FBPA Giardia inh	RE007 growth inh	Cycloheximide cs
CN1CCN(NC(=O)c2ccc(Cl)c([N+](=O)[O-])c2)CC1	3.5%	-21.9	-0.1%	3.0%	13.2%	-0.4
CSCc1ccc(C(=O)NC(C)c2ccc(-n3ccnc3)cc2)cc1 (configuration not stated)	-8.1%	16.3	-5.1%	x	-5.5%	17.8*
CCC(=O)NCc1ccc2[nH]c(C)cc2c1	-6.2%	2.1	2.3%	u	5.3%	-0.9
O=C1c2ccccc2C(=O)N1CCCc1c[nH]c2ccc(Cl)cc12	3.7%	-8.4	6.7%	-3.9%	17.1%	14.4*
Cc1ccc(C2=NS(=O)(=O)N(C)C(C(=O)Nc3ccc(F)cc3F)=C2)cc1	-0.7%	15.6*	-8.2%	-13.3%	-0.3%	10.4
COc1ccc(-c2noc(CNC(=O)c3ccoc3C)n2)cc1	-7.8%	-3.4	0.0%	15.9%	14.8%	2.8
COc1ccc(-n2c(=O)c(-c3cccs3)nc3cnc(Oc4ccccc4)nc32)cc1	x	x	0.1%	6.2%	x	x
Cc1c(C)n(Cc2ccccc2)c2ncnc(NN)c12	0.3%	59.6	1.7%	-5.4%	3.5%	14.8*
CC1CCN(C2=C(NS(=O)(=O)c3ccccc3)C(=O)c3ccccc3C2=O)CC1	-22.3%	19.8	-7.8%	u	-22.6%	19.7*
CCCc1cc(=O)oc2cc(C)cc(OCC(=O)Nc3cccnc3)c12	0.4%	-9.8	-5.7%	2.0%	3.8%	-2.7
NC(=O)CSc1ncc(-c2ccccc2)[nH]1	-2.4%	78.8*	-6.7%	-1.4%	3.1%	13.5*
Cc1ccc(C(=O)COC(=O)CN2C(=O)C3C4CCC(C4)C3C2=O)cc1C (configuration not stated)	7.2%	7.3	1.4%	1.0%	-2.6%	11.6*
CC(=NCc1ccco1)c1c(O)n(C2CCCCC2)c(=O)[nH]c1=O	2.8%	-3.2	2.8%	-2.7%	21.9%	4.0
Cc1nonc1NC(=O)c1oc2ccc(F)cc2c1C	-17.5%	-2.9	1.1%	x	11.0%	-6.9
COc1ccccc1/C=C/C(=O)Nc1cccnc1Cl	-0.4%	50.9*	1.8%	1.9%	-8.7%	30.1*
COc1ccc(Cn2cc(CN3CC(N4CCN(C5CCN(C)CC5)CC4)CS3(=O)=O)nn2)cc1 (configuration not stated)	x	x	-0.7%	x	2.4%	x
C/C(=N\NC(=O)c1ccncc1)c1cc2ccccc2o1	-1.6%	14.1	1.1%	-9.4%	9.9%	-1.2
O=S(=O)(c1ccc(N2CCOCC2)c(Cl)c1)N1CCOCC1	1.8%	-7.9	4.8%	-0.6%	6.8%	-6.4
O=C(O)c1cc(N/N=C/c2ccc(-c3ccccc3)cc2)ccc1Cl	0.7%	131.9*	-19.5%	0.4%	-7.2%	99.5*
O=C(Nc1cccc(Cl)c1)Nc1ccccc1C(=O)NCc1ccco1	-21.2%	55.2*	-2.0%	-15.0%	13.7%	32.4*
COc1cccc2cc(C(=O)Nc3ccc(F)cc3)c(=Nc3ccc(C(=O)O)cc3)oc12	-0.5%	76.1*	2.6%	5.8%	-3.1%	51.0*
CC1Cc2ccccc2N1C(=O)COC(=O)c1c2c(nc3ccccc13)CCCCC2 (configuration not stated)	0.9%	-5.5	1.1%	-1.6%	2.5%	14.1*
COc1ccc2nc(NC(=O)c3ccccc3F)sc2c1	-3.3%	55.7*	-13.0%	3.7%	-4.7%	27.0*
CCOc1ccc(-c2cn(-c3ccccc3OC)c(=S)[nH]2)cc1	4.0%	52.4*	-20.8%	6.4%	-6.3%	17.6*
c1cncc(-c2noc(-c3ccc4ccccc4c3)n2)c1	1.0%	101.8*	0.9%	10.8%	0.4%	27.2*
SMILES	LmPK inh	Shiga inhibitor	Tb PYK inh	FBPA Giardia inh	RE007 growth inh	Cycloheximide cs
CCc1nn(CC(=O)NCCC2=CCCCC2)c(=O)c2cc3cc(F)ccc3n12	-0.6%	-6.0	1.6%	x	0.8%	1.1
O=C(Nc1cc2c(cc1Cl)-c1ccc([N+](=O)[O-])cc1C2=NO)C(F)(F)F	x	x	2.9%	x	u	x
COc1ccc(-c2nnc(SCC(=O)NC(=O)Cc3ccccc3)n2C)cc1	x	x	-19.1%	x	12.8%	x
CCOC(=O)c1ccc(NC(=O)c2cnccn2)cc1	-6.7%	26.5	2.7%	1.8%	1.9%	19.9*
Cc1ccc(NC(=O)NNC(=O)c2ccccc2)cc1	-2.0%	43.9*	-25.7%	7.2%	8.1%	22.1*
Cc1ccc(C(=O)Oc2ccc(/C=C3\C(=N)N4N=C(N5CCOCC5)SC4=NC3=O)cc2)cc1	3.5%	59.3*	1.0%	u	0.6%	26.1*
Cc1cc(C)n2nc(C(=O)Nc3ccc(S(=O)(=O)N4CCCC4)cc3)nc2n1	-2.4%	1.6	2.0%	2.1%	-15.5%	1.5
Cc1ccc(OCC(=O)NNC(=O)c2ccco2)c(C)c1	-0.6%	13.9	1.2%	-7.0%	4.7%	13.6*
CN(C)C(CNC(=O)c1cc(S(=O)(=O)N2CCOCC2)ccc1F)c1cccs1 (configuration not stated)	x	x	2.2%	x	18.1%	x
C=CCn1c(=NC(=O)c2ccccc2[N+](=O)[O-])sc2cc(S(C)(=O)=O)ccc21	0.7%	10.4	-6.9%	1.1%	-8.0%	-1.1
O=C(Nc1nc(=O)c2ccccc2s1)c1ccc(F)cc1	-10.3%	49.8*	-10.1%	u	-6.1%	14.6*
O=C(Cn1nnc(-c2ccccc2)n1)N1CCCCC1	6.3%	46.9*	0.0%	1.5%	-4.3%	38.1*
COc1ccc(CNC(=O)C2CCCN2)cc1OC (configuration not stated)	1.4%	-9.8	2.8%	u	23.7%	-1.6
Cc1ccc2ccccc2c1NC(=O)CNCc1ccccc1	x	x	8.2%	x	14.6%	x
COc1ccc(C(=O)Nc2ccc(S(=O)(=O)N3CCOCC3)cc2)cc1OC	-2.8%	-9.1	1.2%	3.5%	18.2%	1.0
Cc1nn(-c2ccc(F)cc2)c(Cl)c1/C=N/NC(=O)c1cccs1	3.5%	58.8*	-1.1%	4.9%	x	30.0*
CCC(CC)c1nnc(NC(=O)c2cc(-c3ccccc3)nc3ccccc23)s1	-1.9%	9.7	1.4%	12.2%	18.2%	0.7
COc1ccc(-n2c(=O)c(-c3cc(F)cc(F)c3)nc3cnc(N(C)C)nc32)cc1	x	x	x	4.4%	x	x
O=C(Nc1cccnc1)Nc1ccccc1Cl	1.5%	92.8	1.5%	0.5%	-12.2%	26.1*
O=C(Cn1cnc2sc(-c3ccccc3)cc2c1=O)N1CCOCC1	-1.5%	-11.5	-10.6%	1.2%	-2.7%	-2.8
COC(=O)c1cc(-c2c(-c3ccc4c(c3)OCO4)noc2-c2ccsc2)cc([N+](=O)[O-])c1	4.1%	30.4	3.5%	1.0%	10.3%	24.6*
